Measured values taken from PubChem BioAssay (EPA / NIEHS).
Activity calls are given as the source filed them. Rule for the calls: active = hit-call score of the fitted dose curve at least 0.9, where 1 is the maximum; inactive = score below 0.9.

molecular target: Hepatocyte nuclear factor 3-beta (Homo sapiens) (UniProt Q9Y261); assay: ATG_FoxA2_CIS: Attagene CIS-FACTORIAL HepG2 Assay for human Forkhead box A2 (FOXA2) (AID 2282942); settings: HepG2 cis-reporter transcription factor activity, 24 h; actives raise or lower the signal
In short: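 HepG2 cells transiently transfected with multiple cis-regulated reporter transcription units, dosed for 24 h. Reporter mRNA measured by RT-PCR, 6-FAM labelling, HpaI digestion and capillary electrophoresis; bidirectional fitting against DMSO baseline.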

Sequence of Hepatocyte nuclear factor 3-beta (Homo sapiens) (Q9Y261 whole entry, looked up): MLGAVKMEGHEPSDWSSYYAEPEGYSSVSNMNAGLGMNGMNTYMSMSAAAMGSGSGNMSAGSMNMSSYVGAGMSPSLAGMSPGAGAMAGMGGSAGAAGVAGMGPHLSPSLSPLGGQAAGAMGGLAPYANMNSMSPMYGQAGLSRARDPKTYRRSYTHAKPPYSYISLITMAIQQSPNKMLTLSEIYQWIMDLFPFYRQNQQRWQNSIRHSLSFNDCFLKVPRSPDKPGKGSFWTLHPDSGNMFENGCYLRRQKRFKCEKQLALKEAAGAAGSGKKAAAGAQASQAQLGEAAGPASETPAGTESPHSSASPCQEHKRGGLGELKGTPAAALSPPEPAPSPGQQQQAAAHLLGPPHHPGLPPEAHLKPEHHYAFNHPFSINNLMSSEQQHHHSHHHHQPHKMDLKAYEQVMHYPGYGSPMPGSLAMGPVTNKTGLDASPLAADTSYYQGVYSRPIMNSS

Row | SMILES | outcome
1 | Oc1cc2ccccc2c2ccccc12 | inactive
2 | CC(C)(C)CC(C)(C)c1ccc(O)c(-n2nc3ccccc3n2)c1 | inactive
3 | Cc1ccc(S(=O)(=O)O)c(C)c1 | inactive
4 | CCCCCCCCC(=O)O | inactive
5 | CN1CCN(c2ccccc2/C=C2\SCCN(c3ccc(Cl)c(Cl)c3)C2=O)CC1 | inactive
6 | c1ccc2c(c1)Cc1ccccc1-2 | inactive
7 | FC(F)(I)C(F)(F)C(F)(F)C(F)(F)C(F)(F)C(F)(F)I | inactive
8 | CC(C)(C)c1ccc(O)c(C(C)(C)C)c1 | inactive
9 | O=C(OCCOCCOC(=O)c1ccccc1)c1ccccc1 | inactive
10 | CCCCC(CC)COC(=O)CCCCC(=O)OCC(CC)CCCC (stereo unspecified) | inactive
11 | CC(C)CCCCCCOC(=O)CCCCC(=O)OCCCCCCC(C)C | inactive
12 | C[C@@H]1C[C@H]2[C@@H]3CCC4=CC(=O)C=C[C@]4(C)[C@@]3(F)[C@@H](O)C[C@]2(C)[C@@]1(O)C(=O)COP(=O)(O)O | inactive
13 | CCCCC(CC)COC(=O)CCCCC(=O)OCc1ccccc1 (stereo unspecified) | inactive
14 | COc1ccc([N+](=O)[O-])cc1N | inactive
15 | CC(C)(C)c1cc(C(C)(C)C)c(O)c(C(C)(C)C)c1 | inactive
16 | c1ccc2c(c1)ccc1ccccc12 | inactive
17 | CCCCCCCCOC(=O)CCCCCCCCC(=O)OCCCCCCCC | inactive
18 | CC(C)(C)c1cccc(C(C)(C)C)c1O | inactive

Row | SMILES | outcome
19 | CCC(C)(C)C1CCC(O)CC1 (stereo unspecified) | inactive
20 | CCN(CC)CCNc1ccc(CNC=O)c2sc3ccc(OC)cc3c(=O)c12 | inactive
21 | CCCCC[C@H](O)CC(=O)CCc1ccc(O)c(OC)c1 | inactive
22 | CC(=O)NC1(c2cccc(F)c2)CCN(CC[C@@]2(c3ccc(Cl)c(Cl)c3)CN(c3ccccc3)C(=O)CO2)CC1 | inactive
23 | Oc1cccc(O)c1 | inactive
24 | CC(O)CO (stereo unspecified) | inactive
25 | CCCCCCCCCCCCN1CCCC1=O | inactive
26 | O=C(/C=C/c1ccc(O)cc1)CC(=O)/C=C/c1ccc(O)cc1 | inactive
27 | COc1cc(CCC(=O)CC(=O)CCc2ccc(O)c(OC)c2)ccc1O | inactive
28 | O=c1c(-c2ccc(O)cc2)coc2cc(O)ccc12 | inactive
29 | CCCCCCCCCCCCc1ccccc1S(=O)(=O)O | inactive
30 | CCc1nn(C2CCCCC2)c2cc(C3(C#N)CCC(C(=O)O)CC3)ccc12 (stereo unspecified) | inactive
31 | C=C(C)C(=O)OCCC(F)(F)C(F)(F)C(F)(F)C(F)(F)C(F)(F)C(F)(F)F | inactive
32 | CCCCOCCO | inactive
33 | CCCOc1sc(C(=O)N2CCC(c3cc(CN)ccc3F)CC2)c(C)c1Br | inactive
34 | Cc1cc(CCN2CCN(c3nsc4ccccc34)CC2)cc2c1NC(=O)CC2(C)C | inactive
35 | CCCCCCCCCCCCCCCS(=O)(=O)Oc1ccccc1 | inactive

system: not listed separately; assay: ATG_FoxO_CIS: Attagene CIS-FACTORIAL HepG2 Assay for human Forkhead box O (FoxO) (AID 2282943); settings: HepG2 Attagene cis-reporter, FoxO element, mRNA; actives raise or lower the signal
In short: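 Human hepatoma HepG2 cells carry transiently introduced reporter transcription units controlled by cis promoter elements. Chemical treatment lasted 24 h, and mRNA signal was compared with DMSO.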

Row | SMILES | outcome | AC50
36 | Oc1cc2ccccc2c2ccccc12 | inactive | 
37 | CC(C)(C)CC(C)(C)c1ccc(O)c(-n2nc3ccccc3n2)c1 | inactive | 
38 | Cc1ccc(S(=O)(=O)O)c(C)c1 | inactive | 
39 | CCCCCCCCC(=O)O | inactive | 
40 | CN1CCN(c2ccccc2/C=C2\SCCN(c3ccc(Cl)c(Cl)c3)C2=O)CC1 | inactive | 
41 | c1ccc2c(c1)Cc1ccccc1-2 | inactive | 
42 | FC(F)(I)C(F)(F)C(F)(F)C(F)(F)C(F)(F)C(F)(F)I |  | 17.4 µM (active)
43 | CC(C)(C)c1ccc(O)c(C(C)(C)C)c1 | inactive | 
44 | O=C(OCCOCCOC(=O)c1ccccc1)c1ccccc1 | inactive | 
45 | CCCCC(CC)COC(=O)CCCCC(=O)OCC(CC)CCCC (stereo unspecified) | inactive | 
46 | CC(C)CCCCCCOC(=O)CCCCC(=O)OCCCCCCC(C)C | inactive | 
47 | C[C@@H]1C[C@H]2[C@@H]3CCC4=CC(=O)C=C[C@]4(C)[C@@]3(F)[C@@H](O)C[C@]2(C)[C@@]1(O)C(=O)COP(=O)(O)O | inactive | 
48 | CCCCC(CC)COC(=O)CCCCC(=O)OCc1ccccc1 (stereo unspecified) | inactive | 
49 | COc1ccc([N+](=O)[O-])cc1N | inactive | 
50 | CC(C)(C)c1cc(C(C)(C)C)c(O)c(C(C)(C)C)c1 | inactive | 
51 | c1ccc2c(c1)ccc1ccccc12 | inactive | 
52 | CCCCCCCCOC(=O)CCCCCCCCC(=O)OCCCCCCCC | inactive | 
53 | CC(C)(C)c1cccc(C(C)(C)C)c1O | inactive | 

Row | SMILES | outcome | AC50
54 | CCC(C)(C)C1CCC(O)CC1 (stereo unspecified) | inactive | 
55 | CCN(CC)CCNc1ccc(CNC=O)c2sc3ccc(OC)cc3c(=O)c12 | inactive | 
56 | CCCCC[C@H](O)CC(=O)CCc1ccc(O)c(OC)c1 | inactive | 
57 | CC(=O)NC1(c2cccc(F)c2)CCN(CC[C@@]2(c3ccc(Cl)c(Cl)c3)CN(c3ccccc3)C(=O)CO2)CC1 | inactive | 
58 | Oc1cccc(O)c1 | inactive | 
59 | C#C[C@]1(O)CC[C@H]2[C@@H]3CCC4=CC(=O)CC[C@@H]4[C@H]3CC[C@@]21C | inactive | 
60 | CC(O)CO (stereo unspecified) | inactive | 
61 | CCCCCCCCCCCCN1CCCC1=O | inactive | 
62 | O=C(/C=C/c1ccc(O)cc1)CC(=O)/C=C/c1ccc(O)cc1 | inactive | 
63 | COc1cc(CCC(=O)CC(=O)CCc2ccc(O)c(OC)c2)ccc1O | inactive | 
64 | O=c1c(-c2ccc(O)cc2)coc2cc(O)ccc12 | inactive | 
65 | CCCCCCCCCCCCc1ccccc1S(=O)(=O)O | inactive | 
66 | CCc1nn(C2CCCCC2)c2cc(C3(C#N)CCC(C(=O)O)CC3)ccc12 (stereo unspecified) | inactive | 
67 | C=C(C)C(=O)OCCC(F)(F)C(F)(F)C(F)(F)C(F)(F)C(F)(F)C(F)(F)F | inactive | 
68 | CCCCOCCO | inactive | 
69 | CCCOc1sc(C(=O)N2CCC(c3cc(CN)ccc3F)CC2)c(C)c1Br | inactive | 
70 | Cc1cc(CCN2CCN(c3nsc4ccccc34)CC2)cc2c1NC(=O)CC2(C)C | inactive | 
71 | CCCCCCCCCCCCCCCS(=O)(=O)Oc1ccccc1 | inactive | 
